# Most compounds without a hit are left out; they make up all but 12% or so of the library.
# JMJD2A Tudor inh – inhibitors of human JMJD2A Tudor domain; O75164; AlphaScreen JMJD2A-Tudor / H3K4me3 peptide binding; Potency, µM (highest dose often 114 µM), for inactives: at the highest dose activity change, negative = inhibition, usual class: inhibitors; hit rate 4.4% among 390,000; AID 504339; also: % is scaled to controls: 0 for no effect and ±100 for the full control effect; nearly all actives have a fitted effect of over 50% in size
# HP1b binding inh – HP1-beta chromodomain-methylated histone interaction inhibition; P83916; AlphaScreen HP1-beta / biotin-H3K9me3 peptide binding; Potency, µM (highest dose often 114 µM), inactives show top-dose activity change, negative = inhibition, usual class: inhibitors; hit rate 0.56% among 390,000; AID 540317; also: nearly all actives have a fitted effect of over 70% in size
#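 Compound inhibition of the preformed complex between 50 nM HP1-beta and 50 nM biotinylated H3K9me3 peptide was read by AlphaScreen. Buffer was PBS pH 7.4 with 0.01% Tween-20. Incubations ran 30 min at room temperature, with 10 ug/mL donor/acceptor beads.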
# G9a inh – blocks human histone lysine methyltransferase G9a. Q96KQ7. G9a H3K9 monomethylation, AlphaScreen, 2 h. Potency, µM (top dose mostly 102 µM), without a hit: top-dose activity, negative = inhibition, actives largely listed as inhibitors. hit rate 8.8% among 350,000; also: % is scaled to controls: 0 for no effect and ±100 for the full control effect; nearly all actives have a fitted effect of over 75% in size
#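 Step 1: enzyme (final 20 nM) with compound, 15 min RT. Step 2: substrate peptide 500 nM and SAM 20 uM, 2 h RT. Step 3: anti-H3K9me1 antibody and AlphaScreen beads, 10 min, then plate read.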
# TDP1 inh – TDP1 (human) enzyme inhibition | Q9NUW8 | recombinant TDP1, AlphaScreen DNA substrate cleavage | Potency, µM (titrated, usually from 130 µM), without a hit: top-dose activity change, negative = inhibition, most hits filed as inhibitors | hit rate 0.28% among 350,000 | AID 485290; also: % is scaled to controls: 0 for no effect and ±100 for the full control effect; nearly all actives have a fitted effect of over 40% in size
# Target sequence (Q9NUW8 whole entry, looked up): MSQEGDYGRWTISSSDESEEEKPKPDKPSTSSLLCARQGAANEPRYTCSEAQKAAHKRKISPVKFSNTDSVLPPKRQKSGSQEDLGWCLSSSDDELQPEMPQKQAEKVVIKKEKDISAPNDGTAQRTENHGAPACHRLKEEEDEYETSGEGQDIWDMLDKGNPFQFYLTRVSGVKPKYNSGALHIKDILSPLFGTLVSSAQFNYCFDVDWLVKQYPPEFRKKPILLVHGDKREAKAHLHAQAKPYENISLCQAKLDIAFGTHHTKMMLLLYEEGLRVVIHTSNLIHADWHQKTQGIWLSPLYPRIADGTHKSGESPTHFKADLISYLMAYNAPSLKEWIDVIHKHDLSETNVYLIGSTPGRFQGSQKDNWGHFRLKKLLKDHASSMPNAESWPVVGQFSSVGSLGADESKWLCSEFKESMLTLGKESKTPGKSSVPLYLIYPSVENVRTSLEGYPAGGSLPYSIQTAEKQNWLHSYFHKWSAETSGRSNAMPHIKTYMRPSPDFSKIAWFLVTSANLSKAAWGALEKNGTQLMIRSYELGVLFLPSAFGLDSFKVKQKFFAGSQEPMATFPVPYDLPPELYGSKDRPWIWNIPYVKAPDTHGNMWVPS
#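 Here, a 5' biotin and 3' phosphotyrosine-FITC DNA oligonucleotide reports Tdp1 activity: intact substrate bridges AlphaScreen beads, while cleavage leaves a 3' phosphate and drops signal. All incubations at room temperature.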
# BAZ2B block – blocks human BAZ2B. AlphaScreen BAZ2B-H3K14Ac peptide displacement. hit rate 4.4% among 360,000. Potency, µM (top dose mostly 114 µM), for the others: at the highest dose activity change, negative = inhibition, actives largely listed as inhibitors; also: % is scaled to controls: 0 for no effect and ±100 for the full control effect; nearly all actives have a fitted effect of over 60% in size
#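 Inhibition is scored as reduced AlphaScreen emission. The BAZ2B/b-H3(5-23)K14Ac complex (50 nM each) in PBS pH 7.4, 0.01% Tween-20 meets compound (up to 110 uM) for 30 min at RT before bead addition.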
# Sfp PPTase inh – inhibitors of Bacillus subtilis Sfp phosphopantetheinyl transferase | Biochemical Sfp PPTase activity, qHTS | hit rate 3.5% among 310,000 | AID 1490 | Potency, µM, for the others: largest response in the series, negative = inhibition, usual class: inhibitors;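 also: the enzyme is Sfp with the accession as filed and its product quenches rhodamine fluorescence; 0% = enzyme reaction without inhibitor and -100% = no enzyme wells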
#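 With Hepes-Na pH 7.6 buffer containing 10 mM MgCl2, Sfp (15 nM) modified BHQ-2-YbbR (12.5 uM) using rhodamine-CoA (5 uM). Two reads 30 minutes apart at 525/598 nm yielded each well's rate.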
# * marks the source's active call; other numbers are inactive results; ? = inconclusive; nt = no result shown; ! = not confirmed by another sample; [ ] = dose if it differs, or a comment. Calls follow the shape of the dose curve; as a rule, active = well fitted curve in the direction sought with a large enough effect; inconclusive = small, poorly fitted or top-dose-only effect, or another doubt; inactive = no such curve, though single readings can be large; an effect the other way counts as inactive or inconclusive. Potency is read from the fitted curve at half-maximal effect.
SMILES,JMJD2A Tudor inh,HP1b binding inh,G9a inh,TDP1 inh,BAZ2B block,Sfp PPTase inh
O=C(N/N=C/C1CC=CCC1)c1ccc(Cl)cc1O (stereo unspecified),4%,33%,43%[59 µM],-1%,5%,20%
FC(F)OC(Cl)C(F)(F)F (stereo unspecified),nt,nt,-1%[12.7 µM],nt,nt,34%
CSc1ncc(OCc2ccccc2)c(=O)[nH]1,-7%,46%,nt,6%,0%,-4%
COc1cccc(NC(=O)COC(=O)c2ccc(S(=O)(=O)NCc3ccco3)cc2)c1,35µM*,-28%,-4%[12.7 µM],-9%,?,7%
CCn1c(SCC(=O)Nc2ccc3c(c2)OCCO3)nnc1-c1cccnc1,-26%,10%,0%,10%,4%,-3%
Cc1ccc(NC(=S)Nc2cccc(S(=O)(=O)Nc3c(C)n(C)n(-c4ccccc4)c3=O)c2)cc1,-21%,-3%,45µM*,2%,-19%,-30%
CCN(C/C=C/c1ccccc1OC)Cc1ccccc1,20µM*,?,nt,nt,?,-13%
COc1ccccc1C(=O)NC(=O)COC(=O)CNC(=O)c1ccccc1,-6%,28%,1%,1%,-4%,nt
COc1ccc(CCNC(=O)c2ccc3c(c2)N(Cc2ccccc2F)C(=O)c2ccccc2S3(=O)=O)cc1OC,-19%,26%,7.9µM*,6%,-13%,nt
O=C(O)CNC(=O)c1ccccc1I,nt,nt,1%[59 µM],10%,nt,3%
CC(C)CNC(=O)CSc1nnc(CN2CCCCCC2=O)n1-c1ccccn1,-4%,-7%,-8%[59 µM],2%,nt,13%
CC(C)CCNC(=O)CCn1nc(-c2ccc(Cl)cc2)ccc1=O,14%,25%,-7%,nt,-16%,7%
Cc1ccc(-c2nc(CS(=O)CC(=O)NC3CCC(C)CC3)c(C)o2)cc1 (stereo unspecified),-24%,3%,50µM*,0%,-25%,?
Cc1ccc(C)c(NC(=O)CSc2nccn2-c2cccc(C)c2C)c1,?,?,18µM*,7%,10µM*,nt
O=C1c2cccnc2C(=O)N1Cc1ccc(S(=O)(=O)N2CCOc3ccc(Cl)cc32)cc1,-15%,37%,nt,2%,?,5%
Cc1ccc(-c2nc3ccccn3c2NCc2ccc3c(c2)OCO3)cc1,100µM*,?,?,10%,?,?
COc1ccc(-c2cn(-c3ccccc3)c(=S)[nH]2)cc1OC,-33%,-6%,8.9µM*,nt,?,?
CC[C@]12c3[nH]c4cc(CCC(=O)N(C)C)ccc4c3CCN1C(=O)[C@@H](CC(=O)NCc1cccc(C(F)(F)F)c1)C[C@@H]2C(=O)N1CCN(C(=O)C2CC2)CC1,-17%,21%,nt,1%[56.1 µM],nt,nt
O=C(O)CCCCCNC(=O)/C=C/c1ccco1,-1%,32%,2%,6%,-2%,14%
O=C(COC(=O)/C=C/c1ccccc1)NCCc1ccc(F)cc1,-8%,20%[57 µM],nt,0%,nt,nt
NC(=O)C1(N2CCCCC2)CCN(C(=S)Nc2ccc(S(N)(=O)=O)cc2)CC1,-14%,4%,nt,5%,-12%,4µM*
C/C(=N\N1CCN(Cc2ccccc2)CC1)c1ccco1,-6%,60%,-2%,5%,-22%,20%
CC(=O)N1CCc2c(sc(NC(=O)CCS(=O)(=O)c3ccc(C)cc3)c2C#N)C1,-11%,31%,-47%,-9%,-3%,nt
CCn1cnc2cc(NC(=O)c3cccs3)ccc21,0%,19%,1%,5%,-17%,15%
Cc1ccc(-c2[nH]ncc2CNC(C)c2ccccc2)cc1 (stereo unspecified),4.5µM*,?,nt,5%,nt,nt
SMILES,JMJD2A Tudor inh,HP1b binding inh,G9a inh,TDP1 inh,BAZ2B block,Sfp PPTase inh
CN(C)S(=O)(=O)c1ccc(/C(O)=C2/C(=O)C(=O)N(Cc3cccnc3)C2c2ccncc2)cc1 (stereo unspecified),-23%,20%,16µM*,2%,-4%,-19%
COc1ccc(Nc2c(-c3ccccn3)nc3ccc(Cl)cn23)cc1,?,43%,40%[59 µM],15%,1.6µM*,nt
Cn1c(SCC(=O)N2CC(=O)Nc3ccccc32)nc2ccccc2c1=O,6%,38%,22%[12.7 µM],5%,9%,nt
CCOc1ccc(CCNC(=O)CS(=O)Cc2nc(-c3ccc(OC)cc3)oc2C)cc1OCC (stereo unspecified),-19%,31%,50µM*,5%,-13%,4%
O=C(O)c1cc(-c2ccc(/C=C3\NC(=O)N(c4ccc(Cl)cc4)C3=O)o2)ccc1Cl,32µM*,?,10µM*,6.3µM*,45µM*,50µM*
O=C(Nc1cccc(Cl)c1)C1CCN(c2nc3ccccc3nc2C(F)(F)F)CC1,-12%,-7%,7%[59 µM],5%,8%,nt
COc1cc(C(O)C(=O)O)ccc1O (stereo unspecified),1%,39%,11µM*!,8%[56.1 µM],-5%,7%
Cc1ccc(N2C(=O)c3ccccc3C2C(=O)c2cc(C)ccc2O)cc1 (stereo unspecified),?,?,7.9µM*,-3%,-12%,?
COc1ccc2ccccc2c1CN1CCN(C)CC1,28%,25%,-30%[59 µM],2%,-29%,1%
O=C(O)CCCCCCCCc1cn(CCc2c[nH]c3ccccc23)nn1,-28%,14%,28µM*,nt,-38%,-16%
O=C(O)C(O)(c1ccccc1)C(O)c1ccccc1 (stereo unspecified),-30%,17%,nt,nt,nt,nt
COc1ccccc1Cn1c(CNS(=O)(=O)c2ccc(C(C)C)cc2)nc2cccnc21,-22%,17%[57 µM],8%[59 µM],11%,-12%,nt
CCC(=O)Nc1cc(C)c(NC(=O)C23CC4CC(CC(C4)C2)C3)cn1,1%,51%,1.1µM*,5%[56.1 µM],13%,-13%
CCOC(=O)C1CCN(Cc2cccc(Oc3ccccc3)c2)CC1,22µM*,-19%,7.1µM*,nt,56µM*,-24%
CC1=NN(c2ccccc2)C(=O)/C1=C\C=C1\N(C)c2ccccc2C1(C)C,56µM*,32µM*,14µM*,-11%,10µM*,-7%
COc1ccc(C2C(C(=O)c3ccco3)=C(O)C(=O)N2c2nnc(C)s2)cc1 (stereo unspecified),-13%,15%,nt,-6%,50µM*,10µM*
COCCNc1oc(-c2ccc(COc3ccc(OC)cc3)o2)nc1C#N,?,?,-29%[59 µM],5%,?,nt
CCCCCCCc1nc2nc(C)c(Br)c(=O)n2[nH]1,28µM*,1%,-48%,3%,-24%,24%

# Compound activity deposited in PubChem by National Center for Advancing Translational Sciences (NCATS).
